In PMC10726135, “HNF4α isoforms regulate the circadian balance between carbohydrate and lipid metabolism in the liver” one finds binding signal data, which are given here for 43 sequences.

The full ranking holds about 18,000 sequences; the median of “log2 normalized intensity” is about 0.39, and the highest 2% start at about 6.6. The sample as a whole holds a higher share of the highest values than the screen did.

This experiment concerns the target T1, HNF4alpha2 (COS-7 nuclear extract) (Homo sapiens, UniProt P41235 1-474).
T1 sequence: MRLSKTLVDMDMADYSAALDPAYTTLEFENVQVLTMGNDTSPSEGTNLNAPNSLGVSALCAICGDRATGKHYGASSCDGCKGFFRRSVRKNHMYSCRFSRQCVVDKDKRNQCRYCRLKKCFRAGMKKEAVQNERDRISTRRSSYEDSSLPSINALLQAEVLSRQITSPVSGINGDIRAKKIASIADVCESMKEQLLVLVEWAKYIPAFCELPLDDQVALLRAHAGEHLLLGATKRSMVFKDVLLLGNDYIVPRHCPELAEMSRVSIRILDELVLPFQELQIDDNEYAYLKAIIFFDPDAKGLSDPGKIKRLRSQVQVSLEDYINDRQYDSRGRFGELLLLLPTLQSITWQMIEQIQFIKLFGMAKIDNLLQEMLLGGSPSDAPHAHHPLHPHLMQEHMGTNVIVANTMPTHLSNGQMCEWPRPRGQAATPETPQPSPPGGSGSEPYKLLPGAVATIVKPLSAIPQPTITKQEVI
Description: protein-binding microarray; COS-7 nuclear extract on double-stranded Agilent 4x180k PBM; binding buffer, salt, pH and temperature not given in the material; high values mean tight binding. The following applies: chain copies: 2; label: 3' end of strand 1 on the slide; dsDNA, one strand shown. The essentials:
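The binding signal is Agilent software's gProcessedSignal after background correction and normalization. Arrays were a custom Agilent SurePrint G3 4x180k design of double-stranded ~60-nt oligonucleotides with ~44,000 test sequences in quadruplicate, probed with nuclear extracts of COS-7 cells transiently expressing a human HNF4α isoform. Scans were made at 2-µm resolution on an Agilent G2565CA scanner.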
Consider “CTGTCGTCCCAGGGCAAAGGTCACCAGCTAGCCTAGGGAGATTAGAGTATCGGTCGA”, for which the binding signal is 6.66 log2 normalized intensity.

As for “TCCTCAGGGAATTTCTAGGTTTGATCTTTGGCCTAGGGAGATTAGAGTATCGGTCGA”, the binding signal came out at 2.95 log2 normalized intensity.

“GGAATGTCTGACCAACCTGTCCAAAGGTCAGCCTAGGGAGATTAGAGTATCGGTCGA”: the binding signal amounted to 7.66 log2 normalized intensity.

For the sequence “TTGAAGTGACTAAATGAGAAGAAATGATGGGCCTAGGGAGATTAGAGTATCGGTCGA”, the binding signal amounted to 1.69 log2 normalized intensity.

Regarding “GTACTTTGTACATGGGAATAGACATTCCAGGCCTAGGGAGATTAGAGTATCGGTCGA”, the binding signal was determined as 2.04 log2 normalized intensity.

In the case of “GAGCCTGCACGCCTGTTCACATTCCAGTGTGCCTAGGGAGATTAGAGTATCGGTCGA”, the binding signal is -0.595 log2 normalized intensity.

With “GTGAGGTCACAGTATTCATTCCCCTAGTATGCCTAGGGAGATTAGAGTATCGGTCGA”, the binding signal is 2.55 log2 normalized intensity.

For the sequence “AGTCTAACTTTGGACTTTTATGTTAAGATCGCCTAGGGAGATTAGAGTATCGGTCGA”, the binding signal was 2.25 log2 normalized intensity.

Consider “TCTGGTGCCAAGGAGCCTCTGCAACCTTTGGCCTAGGGAGATTAGAGTATCGGTCGA”, for which the binding signal worked out at 2.46 log2 normalized intensity.

Consider “ATTCCAAAAAGCTTTTGTCATGACCTTCGCGCCTAGGGAGATTAGAGTATCGGTCGA”, for which the binding signal amounted to 4.71 log2 normalized intensity.

“CTGCCCTTTGGAACCTGCCCTCTGTCCCATGCCTAGGGAGATTAGAGTATCGGTCGA”: the binding signal was found to be 4.15 log2 normalized intensity.

With “TTGCCCTTCTTGGATGCCCTTCCCTAACCCGCCTAGGGAGATTAGAGTATCGGTCGA”, the binding signal worked out at 2.66 log2 normalized intensity.

Take “GGCTGAATGGGCAAAGGTCACAAGAGGTGCGCCTAGGGAGATTAGAGTATCGGTCGA”: the binding signal was 4.6 log2 normalized intensity.

Regarding “TGGATCATGTGTCTGAGCAAGTTTCCTCCTGCCTAGGGAGATTAGAGTATCGGTCGA”, the binding signal is -0.544 log2 normalized intensity.

Take “CAATGCCCCAGAAAGCCAGCAGGGGCTGCTGCCTAGGGAGATTAGAGTATCGGTCGA”: the binding signal worked out at -0.844 log2 normalized intensity.

As for “CTATCATTATCTCTCACTGCAGAAACTCTGGCCTAGGGAGATTAGAGTATCGGTCGA”, the binding signal was 1.35 log2 normalized intensity.

Consider “ATAAGGGGCAGCAAACCTACCTGAACTTTGGCCTAGGGAGATTAGAGTATCGGTCGA”, for which the binding signal stood at 3.07 log2 normalized intensity.

Regarding “ATCTGACCTTTGGTTAACTTCTTAACTTGGGCCTAGGGAGATTAGAGTATCGGTCGA”, the binding signal was determined as 2.97 log2 normalized intensity.

“TTTCATTCCACTGACTTGCAACCTTTGCCCGCCTAGGGAGATTAGAGTATCGGTCGA”: the binding signal worked out at 6.76 log2 normalized intensity.

Turning to “AAGGGTCAAGGGTCATTTGTTTTTACAGACGCCTAGGGAGATTAGAGTATCGGTCGA”, the binding signal was 6.27 log2 normalized intensity.

Consider “TGGGCCCACAGATGATCAAAGGTCAGTCTTGCCTAGGGAGATTAGAGTATCGGTCGA”, for which the binding signal was determined as 6.53 log2 normalized intensity.

For “CCCTGCCTGACCTGCCCTTTGTCCCTCCTGGCCTAGGGAGATTAGAGTATCGGTCGA”, the binding signal turned out to be 4.51 log2 normalized intensity.

As to “AGTGGAATGTGCCCTTTGACCTCTCTCTCCGCCTAGGGAGATTAGAGTATCGGTCGA”, the binding signal was 7.71 log2 normalized intensity.

Consider “CACTTACAAGTGTACAAAGGTCACTTCTGTGCCTAGGGAGATTAGAGTATCGGTCGA”, for which the binding signal turned out to be 6.32 log2 normalized intensity.

In the case of “AAAGAGCCATGGACTGCTGACCTTTGAACCGCCTAGGGAGATTAGAGTATCGGTCGA”, the binding signal is 9.3 log2 normalized intensity.

Take “GTAACCTTTGCCCCCCAAGTTGAAGCCATCGCCTAGGGAGATTAGAGTATCGGTCGA”: the binding signal was 5.16 log2 normalized intensity.

As to “ACAGCAGTGGACTTTGACCTTGGCACTGAAGCCTAGGGAGATTAGAGTATCGGTCGA”, the binding signal was 9.07 log2 normalized intensity.

Consider “AGATCCGAAGTCTAGGACGTTATCAGCAGGGCCTAGGGAGATTAGAGTATCGGTCGA”, for which the binding signal was 0.0613 log2 normalized intensity.

“ATTGGCTTGGCTGTGTCCCTTGACCAAAGGGCCTAGGGAGATTAGAGTATCGGTCGA”: the binding signal came to 2.07 log2 normalized intensity.

With “GATAAGCGTATTTCAACCTTTGATCTATAAGCCTAGGGAGATTAGAGTATCGGTCGA”, the binding signal amounted to 5.94 log2 normalized intensity.

For “GCTGTGTCCCACAGGGAAAGTATGGGTCAGGCCTAGGGAGATTAGAGTATCGGTCGA”, the binding signal was 1.12 log2 normalized intensity.

For “CCACTCTTTTTTAGACTTTGACCTCCATATGCCTAGGGAGATTAGAGTATCGGTCGA”, the binding signal was determined as 7.61 log2 normalized intensity.

In the case of “CTTTAGGACTTTGAACCTTGGGTCTGTAATGCCTAGGGAGATTAGAGTATCGGTCGA”, the binding signal was found to be 6.04 log2 normalized intensity.

With “CCTCGAGGCAACCTTTGACCTGGTACTATGGCCTAGGGAGATTAGAGTATCGGTCGA”, the binding signal was 6.02 log2 normalized intensity.

“CTTCAAAGGTCGTGTGCTTATCACATCTATGCCTAGGGAGATTAGAGTATCGGTCGA”: the binding signal came to 1.12 log2 normalized intensity.

As for “CACTATCACCAGGATGGGCCATGACCTTTAGCCTAGGGAGATTAGAGTATCGGTCGA”, the binding signal came to 4.48 log2 normalized intensity.

For “TACTTTGGACTGGGGACCTGGTCTGAGATAGCCTAGGGAGATTAGAGTATCGGTCGA”, the binding signal amounted to 1.75 log2 normalized intensity.

As for “GCAGAATCAAAGGTCAAAATATCTGATCGAGCCTAGGGAGATTAGAGTATCGGTCGA”, the binding signal came out at 3.32 log2 normalized intensity.

As to “AACTAGCAACTTGGACCTTGATAGGAGTTAGCCTAGGGAGATTAGAGTATCGGTCGA”, the binding signal was determined as 2.88 log2 normalized intensity.

As to “GGGGAAATGACCTTTGTCCAGCTGTGCCGAGCCTAGGGAGATTAGAGTATCGGTCGA”, the binding signal came out at 6.11 log2 normalized intensity.

For “GAGACTTTGGACTTTGGACTTGGGACTTTCGCCTAGGGAGATTAGAGTATCGGTCGA”, the binding signal was found to be 9.27 log2 normalized intensity.

For the sequence “GAACAGCAAGACTTTGGCCCTGCAGACTTTGCCTAGGGAGATTAGAGTATCGGTCGA”, the binding signal was determined as 2.09 log2 normalized intensity.

With “TGTCTCTGGTCAGGGAGGGCTTTAGAATGTGCCTAGGGAGATTAGAGTATCGGTCGA”, the binding signal came to 1.01 log2 normalized intensity.
